# TRPV1 ag – HTS Assay for Compounds that Act as Agonists of the Vanilloid Receptor 1. Transient receptor potential cation channel subfamily V member 1 (Homo sapiens), Q8NER1. hit rate 0.19% among 320,000. TRPV1-expressing cells, Fluo-8 calcium influx, agonist mode. activation, % at 8.33 µM. AID 540275, 2011; in the data active means activation above about 80%; inconclusive means between about 30% and that limit
#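 TRPV1-expressing cells were cultured overnight at 35.5C and loaded with Fluo-8 calcium dye for 40 to 90 min at room temperature. After a 10 s baseline, compound was added and calcium influx was read kinetically for 3 min (ex 480/em 520 nm).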
# TRPV1 potentiator – HTS Assay for Compounds that Act as Potentiators of the Vanilloid Receptor 1. hit rate 0.02% among 320,000. potentiation, % at 8.33 µM. TRPV1-expressing cells, Fluo-8 calcium influx, capsaicin EC20 potentiation. Transient receptor potential cation channel subfamily V member 1 (Homo sapiens), Q8NER1; in the data active means potentiation above about 80%; inconclusive means between about 30% and that limit
#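 Cells expressing TRPV1 were dye-loaded with Fluo-8 and read kinetically: 10 s baseline, 3 min after compound (agonist portion), then 2 min after EC20 capsaicin (allosteric enhancer portion). Calcium-bound dye fluorescence at 480/520 nm.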
# KCNH2 3.1 block – qHTS for Inhibitors of KCHN2 3.1: Mutant qHTS; activity change, % (tested at about 1.8 µM); AID 720553, 2013; U2OS KCNH2 3.1, thallium flux FluxOr; stronger effect = lower value; hit rate 0.95% among 340,000;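 active means maximum activity change below -70%; inconclusive means maximum activity change from -70% to -50%; inactive means maximum activity change above -50%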;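 further: thallium influx rate constant from kinetic fluorescence after stimulation buffer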
#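 Virally transduced U2OS (3.1 isoform, 4 h infection in dark at RT) → overnight 37 C → FluxOr + Red40 in HBSS/HEPES, 45 min → stimulation buffer, 2 min kinetic read → rate constant vs DMSO controls.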
# hERG WT inh – qHTS for Inhibitors of KCHN2 3.1: Wildtype qHTS. Voltage-gated inwardly rectifying potassium channel KCNH2 (Homo sapiens), Q12809. U2OS, BacMam KCNH2, thallium flux FluxOr; stronger effect = lower value. activity change, % at 1.84 µM. hit rate 0.37% among 340,000. AID 720551, 2013;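 active means maximum activity change below -70%; inconclusive means maximum activity change between -70% and -50%; inactive means maximum activity change above -50%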
#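 U2OS cells transduced with wild-type KCNH2 virus are loaded with FluxOr dye for 45 min, and thallium flux is measured in kinetic reads before and after stimulation buffer. Rate constants are normalized to DMSO controls.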
# MBNL1-CUG inh – qHTS Assay for Inhibitors of MBNL1-poly(CUG) RNA binding. Potency, µM (series often up to 57.5 µM), usual class: inhibitors. Muscleblind-like protein 1 (Homo sapiens), Q9NR56. hit rate 0.036% among 280,000. TR-FRET MBNL1-His/biotin-(CUG)12 binding, 665/545 ratio; active means well fitted inhibition curve with a large enough effect in the signal ratio, with a control signal flat, not every such curve was filed as active; inconclusive means small, poorly fitted or top-dose-only effect, or effect the other way, or a change in a side signal; inactive means no such curve, though single readings can be large or run the other way; the % refers to the signal ratio
# Target sequence (Q9NR56 whole entry, looked up): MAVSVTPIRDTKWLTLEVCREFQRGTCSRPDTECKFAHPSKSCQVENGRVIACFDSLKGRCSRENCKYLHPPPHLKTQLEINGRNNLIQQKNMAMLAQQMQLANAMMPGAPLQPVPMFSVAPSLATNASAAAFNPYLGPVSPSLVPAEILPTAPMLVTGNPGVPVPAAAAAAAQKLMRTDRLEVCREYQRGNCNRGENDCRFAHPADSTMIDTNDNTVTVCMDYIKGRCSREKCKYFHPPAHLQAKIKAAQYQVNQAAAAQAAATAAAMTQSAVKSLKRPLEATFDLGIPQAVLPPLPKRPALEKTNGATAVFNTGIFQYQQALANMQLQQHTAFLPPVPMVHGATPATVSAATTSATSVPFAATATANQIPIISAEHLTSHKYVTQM
#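 Inhibition of protein-RNA binding appears as loss of TR-FRET between terbium anti-His antibody on MBNL1-His and streptavidin-XL665 on biotin-(CUG)12. Activity is normalized to buffer-only and uninhibited-complex controls.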
# Hits are given with their value; – = inactive; ? = inconclusive; · = no result given. This is a sample that favours compounds with a hit; in the whole collection about 1.3% have one here.
SMILES,TRPV1 ag,TRPV1 potentiator,KCNH2 3.1 block,hERG WT inh,MBNL1-CUG inh
O=C(Nc1ccccc1)N1CCc2c([nH]c3ccccc23)C1C(F)(F)F (configuration not stated),–,–,–,–,–
Cc1cc(N2CCOCC2)nc2ccc(NC(=S)N3CCN(c4ccccc4)CC3)cc12,–,–,–,–,–
Cc1ccc(Nc2nc(N)nc(CN3CCN(c4ccccc4)CC3)n2)cc1Cl,–,–,-75,–,–
CCCCCn1c(N2CCN(Cc3ccccc3)CC2)nc2c1c(=O)[nH]c(=O)n2C,–,–,-74.9,?,–
CC1CCN(C(=O)CSc2nc(C(C)C)nc3c2c(=O)n(C)c(=O)n3C)CC1,–,–,–,–,–
Cc1ccc(NC(=O)C2CCN(S(=O)(=O)c3ccc(F)cc3)CC2)cc1,?,–,–,–,–
O=C(O)c1ccc2c(c1)C(=O)N(CCc1c[nH]c3ccccc13)C2=O,–,–,–,–,?
O=C(Nc1ccc(Br)cn1)c1ccc(Br)s1,?,–,–,–,–
Cc1cccc(N2CCN(C(=O)N3CCOCC3)CC2)c1C,–,–,–,–,–
Cc1onc(-c2ccccc2)c1C(=O)N=C(N)c1ccc(C(F)(F)F)cc1,–,–,–,–,·
Cc1ccc(NC(=O)CCCCCC2NC(=O)NC2C)cc1 (configuration not stated),–,–,–,–,0.045µM
Cc1cc2nc(SCC(=O)N(C)C)c3c(c2cc1C)CCCC3,–,–,–,–,–
O=C(COC(=O)CNC(=O)c1ccccc1)NC12CC3CC(CC(C3)C1)C2,·,·,–,-81,·
C=CCn1c(=O)c(C(C)=O)cn(N(C)c2ncc(C(F)(F)F)cc2Cl)c1=O,–,–,-114,–,·
COC(=O)c1c(C)[nH]c(C(=O)OCC(=O)c2c(N)n(CC(C)C)c(=O)n(C)c2=O)c1C,·,·,–,–,·
COC(=O)c1ccccc1NC(=O)CN1C(=O)c2ccccc2C1=O,·,·,–,–,·
CC1=CC(C)(C)C(C(=O)O)C(C(=O)O)C1 (configuration not stated),–,–,–,-109,–
O=C(OCc1cn([C@H]2C[C@H](c3ccc(Cl)cc3)N(C(=O)C3CCCCC3)C[C@@H]2O)nn1)c1ccccc1,·,·,-82,–,·
CCCN1CCC(=O)N([C@H](CSc2ccccc2)Cc2ccccc2)CC1,–,–,?,–,–
CCOC(=O)c1cc(COc2cc(Cl)cc(Cl)c2)on1,–,–,–,–,–
Cc1ccc(S(=O)(=O)NCC(=O)N(CCc2ccccc2)CC(=O)NCc2ccco2)cc1,–,–,–,-74.8,–
N/C(=N\N=C/c1ccc(F)cc1)N/N=C\c1ccc(F)cc1,–,–,-73,–,–
O=C1CC(c2ccc(Cl)cc2)CC(O)=C1C=NCCO (configuration not stated),–,–,–,–,–
Cc1cc(C)c2c(CN3CCCCC3)cc(=O)oc2c1,–,–,–,–,–
O=C(c1ccc2c(=O)n3c(nc2c1)CCC3)N1CCN(S(=O)(=O)c2ccccc2Br)CC1,·,·,–,–,·
SMILES,TRPV1 ag,TRPV1 potentiator,KCNH2 3.1 block,hERG WT inh,MBNL1-CUG inh
COc1cc(Br)cc(CN2CCN(C/C=C/c3ccccc3)CC2)c1O,–,–,-71,–,–
COc1ccc(C(=O)NCc2nnc(SCC(=O)N3CCCCC3)o2)cc1,–,–,-92,–,·
CCCCC(=O)Nc1ccc(C(=O)NNC(=O)c2ccco2)cc1,–,–,–,-154,–
COc1ccc(OCC2c3cc(OC)c(OC)cc3CCN2C(=O)C(C)C)cc1 (configuration not stated),–,–,–,–,–
Cc1cnc(CN2CCc3c([nH]c4ccccc34)C2C2CCCCC2)[nH]1 (configuration not stated),–,–,-72,–,–
CCOC(=O)C1C(=O)N(O)CC1c1cccc(Oc2ccccc2)c1 (configuration not stated),–,–,-74.7,–,–
O=S(=O)(c1ccc(Br)cc1)N1CCN(c2ccc3nnc(-c4ccccc4)n3n2)CC1,–,–,-91,–,?
COc1ccc(C(=O)N/N=C\C(C)=C\c2ccccc2)cc1OC,·,·,-98.4,–,·
Cc1ccc(N2CCN(C(=O)N3CCCC3)CC2)cc1C,94,–,–,–,–
Fc1cccc(Cl)c1Cn1nnc(-c2ccc(N3CCOCC3)cc2)n1,–,–,–,–,–
CC1CCCC(C)N1CCCNC(=O)c1ccc2nc(N3CCCCC3)sc2c1 (configuration not stated),–,–,–,-158.1,–
O=C(Nc1ccc(OCC(=O)N2CCOCC2)cc1)Nc1cccc(Cl)c1,–,–,-82.2,–,–
CCOC(=O)Cc1nn[nH]n1,–,–,-128,–,–
Cc1nc(NCCN2CCOCC2)c2oc3ccccc3c2n1,–,–,–,–,–
CCn1nc(C)c(CN2CCC(n3nccc3NC(=O)Cc3ccccc3)CC2)c1C,–,–,–,–,–
COc1ccc(CC(=O)Nc2ccc(S(=O)(=O)N3CCCCC3)cc2)cc1OC,88,–,–,–,–
Cc1nc(N2CCN(c3ccccn3)CC2)c2c(C)c(C(=O)Nc3ccc(F)cc3F)sc2n1,?,–,-93,–,–
COc1ccc(CCNC(=O)Cn2c(=O)n(CC3CCCO3)c(=O)c3cc(OC)c(OC)cc32)cc1OC (configuration not stated),–,–,-141,–,–
O=C(Nc1ccnn1C1CCN(Cc2ccc(CO)o2)CC1)c1cccc(F)c1,·,·,–,–,·
OCC[C@@H]1C[C@H](O)[C@@H](O)[C@@]2(OCc3ccccc32)O1,–,–,-136,–,–
Cc1ccc(C(=O)OCc2cc(=O)n3c(C)csc3n2)s1,–,–,–,–,·
CC(Cc1ccccc1)NC(=O)CSc1nc2nc3c(cc2c(=O)n1-c1ccccc1)COC(C)(C)C3 (configuration not stated),–,–,–,–,–

# Assay outcomes (PubChem)
